Laboratory results published in PubChem BioAssay AID1963316 (National Center for Advancing Translational Sciences (NCATS), 2024).
Inconclusive results are not listed. A number with no mark means an inactive call. Activity calls are given as the source filed them. Calls follow the shape of the full dose curve.

What follows are molecules tested against Tyrosine-protein kinase ABL1 (Homo sapiens) (UniProt P00519) (assay: ABL1 kinase (ABL1-N-HiBiT) SDR gain of signal screen - plus ATP). Conditions: purified ABL1-N-HiBiT enzyme, HiBiT luminescence with 50 uM ATP, 30 min; series mostly up to 57.5 µM; signal gain, positive = increase: at the top concentration.
Sequence of Tyrosine-protein kinase ABL1 (Homo sapiens) (P00519 whole entry, looked up): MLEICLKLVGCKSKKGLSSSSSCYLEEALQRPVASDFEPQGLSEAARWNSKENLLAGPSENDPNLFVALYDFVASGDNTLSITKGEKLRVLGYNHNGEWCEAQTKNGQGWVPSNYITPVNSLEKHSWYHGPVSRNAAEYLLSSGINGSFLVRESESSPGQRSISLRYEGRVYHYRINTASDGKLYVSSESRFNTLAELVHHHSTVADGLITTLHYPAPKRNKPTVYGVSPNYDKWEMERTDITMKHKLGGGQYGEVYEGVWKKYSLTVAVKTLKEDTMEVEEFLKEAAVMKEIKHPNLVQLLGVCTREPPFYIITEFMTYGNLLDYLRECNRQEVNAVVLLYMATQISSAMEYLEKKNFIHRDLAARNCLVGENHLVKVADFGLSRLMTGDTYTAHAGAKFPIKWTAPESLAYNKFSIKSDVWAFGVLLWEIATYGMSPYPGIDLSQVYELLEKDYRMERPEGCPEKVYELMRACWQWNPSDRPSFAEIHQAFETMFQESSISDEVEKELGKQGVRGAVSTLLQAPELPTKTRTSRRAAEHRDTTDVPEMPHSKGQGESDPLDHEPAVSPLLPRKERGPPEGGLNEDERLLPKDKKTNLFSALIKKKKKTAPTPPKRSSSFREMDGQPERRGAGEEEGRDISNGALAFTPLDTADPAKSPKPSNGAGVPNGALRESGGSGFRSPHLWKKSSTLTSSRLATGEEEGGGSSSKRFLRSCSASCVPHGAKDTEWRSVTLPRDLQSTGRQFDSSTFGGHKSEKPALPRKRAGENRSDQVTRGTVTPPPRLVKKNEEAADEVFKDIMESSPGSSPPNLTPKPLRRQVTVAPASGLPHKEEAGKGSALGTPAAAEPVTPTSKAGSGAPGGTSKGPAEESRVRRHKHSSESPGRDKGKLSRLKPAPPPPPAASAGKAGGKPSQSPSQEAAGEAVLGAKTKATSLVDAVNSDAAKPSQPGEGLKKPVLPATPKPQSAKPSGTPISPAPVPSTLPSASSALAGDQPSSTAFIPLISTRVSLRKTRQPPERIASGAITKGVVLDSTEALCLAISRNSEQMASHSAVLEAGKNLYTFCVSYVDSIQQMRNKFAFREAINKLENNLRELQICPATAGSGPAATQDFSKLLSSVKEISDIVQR
Procedure, shortened: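 Structural-dynamics readout: compound binding alters HiBiT complementation signal of 10 nM ABL1-N-HiBiT in buffer containing 50 uM ATP. After 30 min RT compound exposure, HiBiT detection reagent added 10 min before luminescence imaging; imatinib as positive control.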

Row | SMILES | signal gain, positive = increase | Potency
1 | O=S(=O)(/N=C/c1c(O)ccc2ccccc12)c1cccs1 | -2.01% | –
2 | Cc1nc2ccc(-n3ncc(C(=O)c4cc5ccccc5[nH]4)c3N)cc2[nH]1 | 5.17% | –
3 | COc1cc2ncnc(-n3nc(-c4ccccn4)nc3N)c2cc1OC | – | 891 nM (active)
4 | CCn1nc(C2CCN(C(=O)CCO)CC2)nc1-c1cnc(N)c(-c2nnc(C(C)(C)C)o2)n1 | 5.36% | –
5 | N#Cc1ccc2ncnc(NCCc3ccccc3)c2c1 | 1.28% | –
6 | Cc1cc(Nc2ncc3cc(-c4c(Cl)cccc4Cl)c(=O)n(C)c3n2)ccc1F | 2.99% | –
7 | Cc1ccc(C(=O)Nc2ccc(CN3CCN(C)CC3)c(C(F)(F)F)c2)cc1C#Cc1cnc2[nH]ncc2c1 | – | 15.8 nM (active)
8 | N#Cc1cccc(-c2c[nH]c3ncnc(N4CCOCC4)c23)c1 | 3.34% | –
9 | CCNC(=O)Nc1ccc(-c2nc3c(c(N4CCOC[C@@H]4C)n2)CCN(c2ncccn2)C3)cc1 | -2.51% | –
10 | COc1ccc(CNC(=O)Nc2ncc([N+](=O)[O-])s2)cc1 | -6.68% | –
11 | CN1CCN(CCCNc2ncc(Cl)c(-c3cc4c(C(=O)NC5CC5)cccc4s3)n2)CC1 | 1.32% | –
12 | c1cc(-c2cc(C3CCNCC3)[nH]n2)ccn1 | 1.22% [at 28.8 µM] | –
13 | CC[C@@](C)(Nc1ccnc(-c2c[nH]c3ncccc23)n1)C(=O)NCC(F)(F)F | – | 11200 nM (active)
14 | COc1cc(N2CCC(N3CCN(C)CC3)CC2)ccc1Nc1ncc(Cl)c(Nc2ccccc2P(C)(C)=O)n1 | – | 3150 nM (active)
15 | CC(C)CCN1c2nc(Nc3cc(F)c(O)c(F)c3)ncc2N(C)C(=O)C1C (stereo not drawn) | 3.93% | –
16 | COc1cc(N2CCC(O)CC2)ccc1Nc1nc(Nc2ccccc2S(=O)(=O)C(C)C)c2[nH]cnc2n1 | 9.23% | –
17 | COc1cc2ncnc(Oc3cccc(NC(=O)Nc4cc(C(C)(C)C(F)(F)F)on4)c3)c2cc1OC | – | 1410 nM (active)
18 | C=CC(=O)Nc1cccc(Oc2nc(Nc3ccc(N4CCN(C)CC4)cc3OC)ncc2Cl)c1 | 0.255% | –
19 | COc1ccccc1-c1c[nH]c2ncc(-c3cncc(C(=O)N(C)C)c3)cc12 | – | 19.9 nM (active)
20 | CC(C)(C)n1nc(-c2cccc3ccccc23)c2c(N)ncnc21 | 7.72% | –
21 | O=C(Nc1ccc(OC(F)(F)F)cc1)c1sccc1NCc1ccnc2ccccc12 | 1.19% | –
22 | CCN1CCN(Cc2ccc(NC(=O)c3ccc(C)c(NC(=O)c4cncc(-c5cccs5)c4)c3)cc2C(F)(F)F)CC1 | 6.84% | –
23 | Cc1cccc(/C=N/Nc2cc(N3CCOCC3)nc(OCCc3ccccn3)n2)c1 | -2.29% [at 46 µM] | –
